Results reported in PubChem BioAssay AID1159580 (chemical genetic matrix, 2015).
Several values for one entry are separate records, joined by “and”; a condition that tells them apart may be missing. Identical values can stand only once. The campaign covered roughly 5,500 compounds. About 2,000 (36%) were called active. Inconclusive results (about 18%) are left out. Cut-off read from the data, not from the text of the source: active = normalized growth mostly below about 0.91 (no sharp cut-off); inconclusive = no clear call, values can overlap the other calls; inactive = mostly above about 0.92. Some of the results follow.

Test: chemical genetic growth profiling, strain panel (AID 1159580);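 note: tested at 20 µM; growth read once vehicle control cultures reached saturation at 30 °C; 1 = growth at the plate median or of vehicle wells; lower values mean less growth of the strain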
Conditions: S. cerevisiae deletion strains, growth OD

Measured: normalized growth

CC(=O)OCC(=O)[C@@]1(O)CCC2C3CCC4=CC(=O)CC[C@]4(C)C3C(=O)C[C@@]21C (stereo not given in full)
inactive: locus YAL021C, strain ccr4, stronger effect = lower value 0.988 | locus YAL026C, strain drs2, stronger effect = lower value 1.01 | locus YAL030W, strain snc1, stronger effect = lower value 0.985 | locus YBL061C, strain skt5, stronger effect = lower value 0.965 | locus YBR009C, strain hhf1, stronger effect = lower value 0.998 | locus YBR021W, strain FUR4, stronger effect = lower value 1.01 | locus YBR023C, strain chs3, stronger effect = lower value 0.989 | locus YBR171W, strain sec66, stronger effect = lower value 0.969 | locus YBR229C, strain ROT2, stronger effect = lower value 1.01 | locus YBR231C, strain swc5, stronger effect = lower value 0.951 | locus YBR279W, strain paf1, stronger effect = lower value 0.997 | locus YCL011C, strain gbp2, stronger effect = lower value 1.01 | locus YCL016C, strain dcc1, stronger effect = lower value 1.02 | locus YCL029C, strain bik1, stronger effect = lower value 1.03 | locus YCL061C, strain MRC1, stronger effect = lower value 0.982 | locus YCL069W, strain vba3, stronger effect = lower value 0.98 | locus YCR088W, strain abp1, stronger effect = lower value 0.98 | locus YDL005C, strain med2, stronger effect = lower value 0.973 | locus YDL035C, strain GPR1, stronger effect = lower value 1 | locus YDL040C, strain nat1, stronger effect = lower value 0.963 | locus YDL074C, strain BRE1, stronger effect = lower value 1.01 | locus YDL101C, strain DUN1, stronger effect = lower value 1.01 | locus YDL134C, strain PPH21, stronger effect = lower value 1 | locus YDL185W, strain tfp1, stronger effect = lower value 1.03 | locus YDL192W, strain arf1, stronger effect = lower value 1.03 | locus YDR001C, strain nth1, stronger effect = lower value 0.974 | locus YDR069C, strain doa4, stronger effect = lower value 0.98 | locus YDR101C, strain arx1, stronger effect = lower value 1.02 | locus YDR137W, strain rgp1, stronger effect = lower value 1 | locus YDR159W, strain sac3, stronger effect = lower value 0.963 | locus YDR162C, strain NBP2, stronger effect = lower value 1.01 | locus YDR195W, strain ref2 0.913 | locus YDR297W, strain sur2, stronger effect = lower value 0.989 | locus YDR318W, strain mcm21, stronger effect = lower value 1.01 | locus YDR334W, strain swr1, stronger effect = lower value 0.968 | locus YDR335W, strain msn5, stronger effect = lower value 0.969 | locus YDR388W, stronger effect = lower value 1.03 | locus YDR392W, strain spt3, stronger effect = lower value 1.04 | locus YDR502C, strain sam2, stronger effect = lower value 1.04 | locus YEL003W, strain gim4, stronger effect = lower value 0.968 | locus YEL037C, strain rad23, stronger effect = lower value 0.976 | locus YEL061C, strain CIN8 (second series), stronger effect = lower value 0.983 | locus YEL061C, strain CIN8, stronger effect = lower value 1.01 | locus YER015W, strain faa2, stronger effect = lower value 0.992 | locus YER016W, strain bim1, stronger effect = lower value 0.988 | locus YER110C, stronger effect = lower value 1.04 | locus YER111C, strain swi4, stronger effect = lower value 0.971 | locus YER155C, strain BEM2 (second series), stronger effect = lower value 0.97 | locus YER155C, strain BEM2, stronger effect = lower value 1 | locus YER167W, strain BCK2, stronger effect = lower value 1.01 | locus YFR010W, strain ubp6, stronger effect = lower value 0.977 | locus YGL078C, strain dbp3, stronger effect = lower value 1.03 | locus YGL086W, strain mad1, stronger effect = lower value 0.994 | locus YGL167C, strain pmr1, stronger effect = lower value 0.952 | locus YGL173C, strain kem1, stronger effect = lower value 0.955 | locus YGL227W, strain vid30, stronger effect = lower value 0.983 | locus YGL240W, strain doc1, stronger effect = lower value 0.962 | locus YGL248W, strain PDE1, stronger effect = lower value 1.02 | locus YGL253W, strain hxk2, stronger effect = lower value 0.981 | locus YGR135W, strain pre9, stronger effect = lower value 1.03 | locus YGR252W, strain gcn5, stronger effect = lower value 1.05 | locus YHR013C, strain ard1, stronger effect = lower value 0.991 | locus YHR027C, strain rpn1, stronger effect = lower value 1 | locus YHR030C, strain SLT2, stronger effect = lower value 1 and 0.999 | locus YHR079C, strain IRE1 (second series), stronger effect = lower value 1.03 | locus YHR079C, strain IRE1, stronger effect = lower value 0.996 | locus YHR094C, strain hxt1, stronger effect = lower value 1.02 | locus YHR129C, strain ARP1, stronger effect = lower value 1 | locus YHR142W, strain chs7, stronger effect = lower value 0.978 | locus YHR200W, strain rpn10, stronger effect = lower value 1.03 | locus YIL066C, strain RNR3, stronger effect = lower value 1.01 | locus YIL073C, strain SPO22, stronger effect = lower value 1.06 | locus YIL125W, strain kgd1, stronger effect = lower value 1.02 | locus YIR030C, strain dcg1, stronger effect = lower value 1.03 | locus YJL092W, strain hpr5, stronger effect = lower value 0.968 | locus YJL095W, strain BCK1 (second series), stronger effect = lower value 0.992 | locus YJL095W, strain BCK1, stronger effect = lower value 1.02 | locus YJL115W, strain asf1, stronger effect = lower value 0.985 | locus YJL129C, strain trk1, stronger effect = lower value 0.922 | locus YJL134W, strain LCB3, stronger effect = lower value 1.01 | locus YJL154C, strain vps35, stronger effect = lower value 0.963 | locus YJL164C, strain tpk1, stronger effect = lower value 1 | locus YJL166W, strain qcr8, stronger effect = lower value 0.966 | locus YJL168C, strain set2, stronger effect = lower value 1.03 | locus YJL187C, strain SWE1 (second series), stronger effect = lower value 1.01 | locus YJR043C, strain POL32, stronger effect = lower value 0.993 | locus YJR066W, strain TOR1, stronger effect = lower value 0.973 | locus YJR075W, strain HOC1, stronger effect = lower value 1.01 | locus YKL009W, strain mrt4, stronger effect = lower value 1.02 | locus YKL068W, stronger effect = lower value 1.02 | locus YKL085W, strain MDH1 (second series), stronger effect = lower value 1.02 | locus YKL085W, strain MDH1, stronger effect = lower value 1.02 | locus YKL160W, strain elf1, stronger effect = lower value 0.961 | locus YKR001C, strain vps1, stronger effect = lower value 1.04 | locus YKR026C, strain gcn3, stronger effect = lower value 0.974 | locus YKR091W, strain srl3, stronger effect = lower value 0.974 | locus YLL001W, strain dnm1, stronger effect = lower value 0.93 | locus YLL026W, stronger effect = lower value 0.994 | locus YLL041C, strain sdh2, stronger effect = lower value 0.98 | locus YLR027C, strain aat2, stronger effect = lower value 0.961 | locus YLR039C, strain RIC1, stronger effect = lower value 1 | locus YLR058C, strain SHM2, stronger effect = lower value 1.01 | locus YLR102C, strain apc9, stronger effect = lower value 1.03 | locus YLR113W, strain HOG1, stronger effect = lower value 0.986 | locus YLR221C, strain rsa3, stronger effect = lower value 1.01 | locus YLR258W, strain gsy2, stronger effect = lower value 0.995 | locus YLR262C, strain YPT6 (second series), stronger effect = lower value 0.951 | locus YLR262C, strain YPT6, stronger effect = lower value 1.05 | locus YLR268W, strain sec22, stronger effect = lower value 1.04 | locus YLR320W, strain mms22, stronger effect = lower value 0.993 | locus YLR330W, strain CHS5, stronger effect = lower value 1.01 | locus YLR342W, strain FKS1 (second series), stronger effect = lower value 0.987 | locus YLR342W, strain FKS1, stronger effect = lower value 0.963 | locus YLR357W, strain rsc2, stronger effect = lower value 0.974 | locus YLR370C, strain arc18, stronger effect = lower value 0.973 | locus YLR371W, strain rom2, stronger effect = lower value 1.02 | locus YLR384C, strain iki3, stronger effect = lower value 0.974 | locus YLR418C, strain cdc73, stronger effect = lower value 1.08 | locus YML016C, strain PPZ1, stronger effect = lower value 1.01 | locus YML032C, strain rad52, stronger effect = lower value 1.04 | locus YML120C, strain ndi1, stronger effect = lower value 0.967 | locus YML124C, strain tub3, stronger effect = lower value 1.03 | locus YMR058W, strain fet3, stronger effect = lower value 0.971 | locus YMR078C, strain ctf18, stronger effect = lower value 1.04 | locus YMR125W, strain sto1, stronger effect = lower value 0.988 | locus YMR129W, stronger effect = lower value 0.991 | locus YMR205C, strain PFK2, stronger effect = lower value 0.983 | locus YMR223W, strain ubp8, stronger effect = lower value 1.04 | locus YMR231W, strain pep5, stronger effect = lower value 0.972 | locus YMR263W, strain SAP30, stronger effect = lower value 1.01 | locus YMR307W, strain GAS1, stronger effect = lower value 0.923 | locus YNL067W, strain RPL9B, stronger effect = lower value 1.01 | locus YNL071W, strain lat1, stronger effect = lower value 1.01 | locus YNL153C, strain GIM3, stronger effect = lower value 1.01 | locus YNL183C, strain NPR1, stronger effect = lower value 0.953 | locus YNL209W, strain ssb2, stronger effect = lower value 0.998 | locus YNL233W, strain BNI4, stronger effect = lower value 1.01 | locus YNL248C, strain rpa49, stronger effect = lower value 1 | locus YNL250W, strain rad50, stronger effect = lower value 1.05 | locus YNL271C, strain bni1, stronger effect = lower value 1.04 | locus YNL298W, strain CLA4, stronger effect = lower value 1.02 | locus YNL307C, strain MCK1, stronger effect = lower value 1.02 | locus YNL322C, strain KRE1 (second series), stronger effect = lower value 0.969 | locus YNL322C, strain KRE1, stronger effect = lower value 1.01 | locus YNR049C, strain mso1, stronger effect = lower value 0.977 | locus YNR052C, strain pop2, stronger effect = lower value 1.02 | locus YOL012C, strain htz1 1.93 | locus YOL147C, strain pex11, stronger effect = lower value 1.04 | locus YOR001W, strain rrp6, stronger effect = lower value 0.951 | locus YOR061W, strain CKA2, stronger effect = lower value 1.01 | locus YOR069W, strain VPS5, stronger effect = lower value 1.01 | locus YOR070C, strain gyp1, stronger effect = lower value 0.993 | locus YOR080W, strain dia2, stronger effect = lower value 0.956 | locus YOR083W, strain WHI5, stronger effect = lower value 0.959 | locus YOR106W, strain vam3, stronger effect = lower value 0.966 | locus YOR136W, strain idh2, stronger effect = lower value 1.03 | locus YOR144C, strain elg1, stronger effect = lower value 1.02 | locus YOR184W, strain ser1, stronger effect = lower value 1.05 | locus YOR231W, strain MKK1, stronger effect = lower value 0.995 | locus YOR265W, strain rbl2, stronger effect = lower value 0.991 | locus YOR270C, strain vph1, stronger effect = lower value 0.978 | locus YOR290C, strain snf2, stronger effect = lower value 1.01 | locus YOR316C, strain cot1, stronger effect = lower value 1.03 | locus YPL051W, strain arl3, stronger effect = lower value 0.989 | locus YPL055C, strain LGE1, stronger effect = lower value 1 | locus YPL078C, strain atp4, stronger effect = lower value 0.933 | locus YPL106C, strain sse1, stronger effect = lower value 1.02 | locus YPL240C, strain hsp82, stronger effect = lower value 0.984 | locus YPL241C, strain CIN2, stronger effect = lower value 1 | locus YPL256C, strain CLN2, stronger effect = lower value 0.962 | locus YPR119W, strain clb2, stronger effect = lower value 1.03 | locus YPR141C, strain kar3, stronger effect = lower value 1.04 | locus YPR163C, strain tif3, stronger effect = lower value 1.05 | locus YPR167C, strain met16, stronger effect = lower value 1.03 | strain wtn01, stronger effect = lower value 1.04
